Results reported in PubChem BioAssay AID1259336 (Sattelle Laboratory, UCL Respiratory, Division of Medicine, …, 2017).
The source made the active and inactive calls. Rule as the data show it: active = log2 fold change growth below about -1.8; inactive = the rest.

assay: C. elegans growth inhibition, whole organism, log2 fold change (AID 1259336); conditions: anthelmintic screen, hits give low values;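 also: growth scored by imaging after five days at 20 °C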

log2 fold change growth, active:
O=C(Nc1ccc(F)c(-c2nc3ncc(-c4ccccc4)cc3[nH]2)c1)N1CCCC1 -5.81, CC(C)n1nc(-c2cc3c(Cl)cccc3[nH]2)c2c(N)ncnc21 -2.56, COC(=O)C1=C(C)NC(C)=C(C(=O)OC(C)C)[C@H]1c1cccc2nonc12 -2.22

log2 fold change growth, inactive:
CCCCc1ccc(C(=O)Nc2nccc3ccccc23)nc1 0.243, COc1cc(N[C@@H](C)CCCN)c2ncccc2c1 -0.0147, Cc1[nH]n2c(=O)c3c(nc2c1-c1ccc(F)cc1)CCCC3 -0.19, CNc1cc(C)nc([C@@H]2CN(C(=O)c3n[nH]c4ccccc34)CCO2)c1 0.0798, CNC(=O)c1cc(S(=O)(=O)N2CCN(c3ccccn3)CC2)cs1 -0.156, O=C(Nc1n[nH]c(=S)s1)c1cc(Br)ccc1Cl 0.172, O=C(N[C@H]1CCN(c2ccnc3ccccc23)C1)c1cccc(C(F)(F)F)c1 0.541, Cc1ccc2cc([C@@H]3NC(=O)c4ccccc4N3)c(Cl)nc2c1 -0.0454, CC(C)(C)OC(=O)N1CCN(c2cc(-c3ccc(Oc4ccccc4)cc3)[nH]n2)CC1 -0.56, O=C(NCCc1ccn(-c2ccccc2)n1)C1CCCCC1 0.0936, COc1ccc(C2=NN(C3CCCCCC3)C(=O)C2(C)C)cc1OCCCCOc1ccc(-c2nn[nH]n2)cc1 -0.216, C[C@H](C(N)=O)N1CCCC[C@H]1c1ccc(OCc2cccc(F)c2)cc1 -0.0659, NS(=O)(=O)c1cccc(-c2ccc3ncc(N4CCOCC4)nc3c2)c1 -0.363, O=C(Nc1ccc(C(F)(F)F)c(C(F)(F)F)c1)c1cc(Cl)ccc1O 0.513, C[C@@H](C(=O)N1CCCC1)N1CCN(S(=O)(=O)c2ccc(C(C)(C)C)cc2)CC1 0.667, COc1cc(CN2CCC3(C=Cc4ccccc43)CC2)cc2c1OCO2 -0.677, COc1ccc(-c2nnc3ccc(-c4cccc(C(C)C)c4)cn23)cc1OC -0.151, COc1cc(OC)cc(C(=O)NC[C@H]2Cc3cc(Cl)cc(-c4ccncc4)c3O2)c1 -1.17, C[C@H](C(N)=O)N1CCCC[C@@H]1c1ccc(OCc2cccc(F)c2)cc1 -0.0568, c1ccc(Oc2ccc(-c3cc(N4CCNCC4)n[nH]3)cc2)cc1 0.489, Nc1ccc2ncnc(Nc3ccc(OCc4cccc(F)c4)c(Cl)c3)c2c1 -0.0667, CCCNC(=O)N1CCC2(CC1)CC(=O)c1cc(C)ccc1O2 -0.181, CC(C)(C)C(=O)N(CCCCCCN1C[C@H](O)[C@@H](O)[C@H](O)[C@H]1CO)C1CCCCCC1 -0.767, CCc1c(C)nc(-n2nc(C)cc2NC(=O)c2ccccc2SC)[nH]c1=O -0.0348, CC(=O)N1CCc2cc3nc(C)cc(C)c3cc21 0.139, Cc1cc(C)nc(-n2nc(C)cc2Nc2ccccc2)n1 0.0497, COC(=O)c1c(NC(=O)c2c(F)c(F)c(F)c(F)c2F)sc2c1CCCCC2 0.243, Cc1cc(NC(=O)c2ccc(Oc3ccc(Cl)cc3O)o2)no1 0.201, c1ccc(Oc2ccc(-c3cc(C4CCOCC4)[nH]n3)cc2)cc1 -0.254, CCN(CC)S(=O)(=O)c1ccc(Cl)c(C(=O)Nc2ccc3nc(C)sc3c2)c1 -1.22, Cc1ccc2oc(-c3cc(NC(=O)Cc4ccccc4)ccc3Cl)nc2c1 0.272, O=C(N[C@H](Cc1ccccc1)C(=O)Nc1ccccc1N1CCOCC1)c1cccs1 0.306, Cc1ccc(NC(=O)C[C@H]2COc3ccccc3O2)cc1Cl -0.476, CCNC(=O)[C@H](C)Nc1nc(-c2cccnc2)nc2sc(C)c(C)c12 0.136, COc1ccc2nc(C)cc(OCC(=O)NCc3ccccc3)c2c1 0.118
